# Test results reported in PubChem BioAssay AID651813 (National Center for Advancing Translational Sciences (NCATS), 2012).
# Screen size: about 2,100 compounds; about 1,100 (52%) were called active. Another 27% or so got no clear call; they are omitted. So high a share suggests a set chosen from earlier hits. The list shows a part of the results. A number with no mark means an inactive call. Calls follow the shape of the dose curve; as a rule, active = well fitted inhibition curve with a large enough effect; inconclusive = small, poorly fitted or top-dose-only effect; inactive = no such curve, though single readings can be large or run the other way.
# Target: DNA dC->dU-editing enzyme APOBEC-3G (Homo sapiens) (UniProt Q9HC16)
# Assay: qHTS for inhibitors of Vif-A3G interactions: Cherry picks counterscreen;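 also: hits raise yellow fluorescence by blocking Vif-driven A3G-eYFP degradation; nearly all actives have a fitted effect of over 70% in size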;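 as to max response: max response given as percent of control signal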
# Conditions: HeLa A3G-eYFP + Vif (tagged APOBEC3G with the HIV-1 protein that degrades it), eYFP fluorescence, 24 h
# Procedure, shortened: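 HeLa cells stably expressing A3G-eYFP and Vif were treated for 24 h at 37 deg C with compounds at several concentrations; yellow fluorescence (Ex 488 nm, Em 500-530 nm) read by Acumen Explorer, MG132 as positive control.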
# Potency is read from the fitted curve at half-maximal effect.
# Sequence of DNA dC->dU-editing enzyme APOBEC-3G (Homo sapiens) (Q9HC16 whole entry, looked up): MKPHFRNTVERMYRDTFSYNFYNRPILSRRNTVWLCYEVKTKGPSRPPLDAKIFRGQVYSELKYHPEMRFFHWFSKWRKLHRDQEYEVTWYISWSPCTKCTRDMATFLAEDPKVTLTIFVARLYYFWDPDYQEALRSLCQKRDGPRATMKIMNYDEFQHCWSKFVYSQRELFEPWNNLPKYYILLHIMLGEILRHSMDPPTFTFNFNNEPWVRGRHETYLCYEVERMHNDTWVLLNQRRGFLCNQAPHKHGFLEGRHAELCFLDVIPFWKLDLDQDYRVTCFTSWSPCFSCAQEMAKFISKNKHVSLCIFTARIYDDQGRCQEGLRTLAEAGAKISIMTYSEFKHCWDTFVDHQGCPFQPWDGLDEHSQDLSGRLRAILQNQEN
SMILES,Potency,max response
Cc1ccc2nc(-c3ccccn3)c(Nc3ccccc3C)n2c1,–,5.76%
Cc1cc2nc3c(=O)n(CCc4ccccc4)c(=O)[nH]c3nc2cc1N,3.66 µM (active),–
Cc1ccc(S(=O)(=O)Nc2cc(Cl)c(O)c3ncccc23)cc1,–,10.1%
COc1ccc(OC)c2sc(NC(=O)CCS(=O)(=O)c3ccccc3)nc12,–,-5.13%
CC1CC(C)CN(CC(=O)c2c[nH]c3ccccc23)C1 (configuration not stated),18.4 µM (active),–
C=C(C)CNC(=S)NNC(=O)c1ccco1,–,8.06%
Cc1ccc(CNC(=O)Cn2cc(C(=O)c3ccc(Cl)cc3)c(=O)c3ccc(C)nc32)cc1,–,-25%
Cc1sc(NC(=O)c2sc3nc4c(C)cccc4cc3c2N)c(C#N)c1C,17.7 µM (active),–
CCOc1ccccc1Nc1nnc(-c2cc3cc(OC)ccc3oc2=O)s1,5.17 µM (active),–
CCOC(=O)c1ccc(/C=C2/C=C(c3ccccc3)N(c3ccc(Cl)c(C(=O)O)c3)C2=O)cc1,20.6 µM (active),–
Oc1sc(C=Nc2ccc(F)cc2)c2ccccc12,8.2 µM (active),–
COc1ccc(C(=O)c2sc3nc(C)cc(-c4cccs4)c3c2N)cc1,20.6 µM (active),–
Cc1ccc2nc(C)c(C(=O)NN=C3CCCCCC3)n2c1,–,-10.3%
CCN1C(=O)/C(=C/c2ccc(N3CCCC3)cc2)NC1=S,–,47.9%
COc1cccc(Nc2ncccc2C(=O)NCc2ccccc2)c1,19.8 µM (active),–
Cc1ccc(S(=O)(=O)N2CCN(C(=O)CSC(=S)N3CCCC3)CC2)c(C)c1,–,-17.2%
CC(C)NC(=S)N/N=C/c1sc(N2CCCCC2)nc1-c1cccs1,20.6 µM (active),–
NC(=O)c1cccc(-c2ccnc3c2CC(C(=O)NCc2ccco2)O3)c1 (configuration not stated),17.7 µM (active),–
CC(=O)C1=C(C)NC(SCC(=O)c2ccc(Cl)cc2)=C(C#N)C1c1ccco1 (configuration not stated),16.4 µM (active),–
COc1ccc(CNCC(=O)Nc2ccccc2-n2cccc2)cc1,9.94 µM (active),–
CC(C)n1cnc2c(NCc3ccccc3)cc(N[C@H](C)CO)cc21,15.8 µM (active),–
COc1cc(/C=C2\COC/C(=C\c3cc(OC)c(OC)c(OC)c3)C2=O)cc(OC)c1OC,3.14 µM (active),–
CCOC(=O)Nc1ccc2c3c(cccc13)-c1ccccc1-2,2.31 µM (active),–

SMILES,Potency,max response
Cc1ccc(NC(=O)C(=Cc2ccc(C(=O)O)cc2)C(=O)Nc2ccc(C)cc2C)c(C)c1,7.04 µM (active),–
COc1ccc(NC(=O)C2(C)Cc3c(-c4cccc(C(N)=O)c4)ccnc3O2)cn1 (configuration not stated),7.9 µM (active),–
CN(C)C=Nc1c(Br)cc(Br)c2nonc12,4.61 µM (active),–
CC(C)n1c(O)c(N=Nc2ccc(Cl)nn2)c2ccccc21,18.4 µM (active),–
CC(C)n1cc(/C=C/c2cc[n+](C)cc2)c2ccccc21,3.53 µM (active),–
CC(C)OC(=O)c1c2c(n3ccccc13)C(=O)c1ccccc1C2=O,2.59 µM (active),–
O=C(NCc1ccco1)c1cccc2c1C(=O)c1ccc(N3CCC(Cc4ccccc4)CC3)cc1S2(=O)=O,23.1 µM (active),–
CN(C)c1ccc(/C=C/c2ccnc3ccccc23)c(N)c1,2.91 µM (active),–
CCCCN1C(=O)/C(=C/C=C2/CC(C)(C)CN2C)SC1=S,–,54.7%
Clc1ccccc1/C=N/NC1=Nc2cccc3cccc1c23,9.2 µM (active),–
CCc1nnc(NC(=O)CSc2nnc(-c3ccccc3O)n2-c2ccc(C)cc2C)s1,6.27 µM (active),–
N#CC1=C(N)Oc2cc(N)ccc2C1c1cccc(Br)c1 (configuration not stated),0.627 µM (active),–
CCN(CC)C(=O)Cn1c(C)c(/C=C/c2cc[n+](C)cc2)c2ccccc21,15.8 µM (active),–
CCOC(=O)/C(C#N)=C\C=C1C=CN(C)C=C1,2.31 µM (active),–
C[n+]1ccc(/C=C/c2c[nH]c3ccc(F)cc23)cc1,5.8 µM (active),–
CN(C)c1ccc(/C=C/c2ccnc3cc(Cl)ccc23)cc1,8.2 µM (active),–
COc1ccc(NC(=O)/C(C#N)=C/C=C/c2ccco2)cc1,11.2 µM (active),–
CC(=O)Nc1ccc(-c2ccnc3c2CC(C(=O)Nc2cccc(N(C)C)c2)O3)cc1 (configuration not stated),9.94 µM (active),–
c1ccc2c(-c3nc4ccccc4[nH]3)cccc2c1,11.2 µM (active),–
COc1cc2c(cc1OC)CN(C(=O)c1cc(=O)c3ccccc3o1)CC2,15.8 µM (active),–
Cc1ccccc1/C=C\c1nc2ccccc2c(=O)[nH]1,11.2 µM (active),–
COc1ccc(-c2cnc3c(NC=O)cc(-c4cc(OC)c(OC)c(OC)c4)cn23)cc1OC,12.5 µM (active),–
Cc1cc(C)n(-c2nnc3n2N=C(c2c[nH]c4ccccc24)CS3)n1,6.27 µM (active),–

SMILES,Potency,max response
Cc1cc(/C=C/c2ccnc3ccccc23)ccc1N(C)C,14.6 µM (active),–
N#Cc1cccn1-c1nccc(-c2cccs2)n1,8.86 µM (active),–
Cc1c(C(=O)Nc2ccc(C(C)C)cc2)sc2nc3n(c(=O)c12)CCC3,–,6.74%
Cc1cc(N/N=C/c2ccc(O)cc2O)nc(-n2nc(C)cc2C)n1,–,2.12%
Oc1ccc(C=NNC(=S)Nc2ccc(F)cc2)c(O)c1,–,-25.9%
CCOc1ccc(-c2cc(C(=O)NCCc3ccc(OC)c(OC)c3)c3c(-c4ccc(F)cc4)[nH]nc3n2)cc1,–,-21%
Cc1nc(NC(=O)/C=C/c2ccco2)sc1C,6.27 µM (active),–
Cc1cccc(N=C2NC(=O)/C(=C/c3cccn3C)S2)c1,–,-23.6%
C=CCOc1ccc2nc(NC(=O)OC)[nH]c2c1,2.23 µM (active),–
O=C(NC(=S)N1CCc2ccccc21)c1ccco1,–,4.59%
Cc1ccc(O)c(NC(=O)c2cc(-c3ccccc3O)no2)c1,23.1 µM (active),–
COc1ccc(C2CC(c3ccncc3)=NN2c2ccc(S(N)(=O)=O)cc2)cc1 (configuration not stated),5.17 µM (active),–
COc1cc(C(=O)N2CC(=O)Nc3ccccc32)cc(OC)c1OC,17.7 µM (active),–
CN(C)c1ccc(/C=C/c2ccnc3ccccc23)cc1O,20.6 µM (active),–
COc1ccc2nc3ccccc3nc2c1NC(=O)c1ccc(Br)cc1,14.6 µM (active),–
CCOC(=O)Nc1ccc2nc(-c3cscn3)[nH]c2c1,8.86 µM (active),–
CN(C)c1ccc(/C=C/c2ccnc3c(Cl)ccc(Cl)c23)cc1,3.26 µM (active),–
COc1ccccc1-c1cc(-c2ccccc2)nc(SC(C(N)=O)c2ccccc2)c1C#N (configuration not stated),–,-23.2%
CCN(CC)CCCNc1ccc2ncn3c4ccc(O)cc4c(=O)c1c23,23.1 µM (active),–
O=C(N/N=C/c1ccc2c(c1)OCO2)c1cc(-c2ccncc2)nc2ccccc12,5.59 µM (active),–
COc1ccc2nc(Nc3nc(CSc4ccc(C)cc4)cc(=O)[nH]3)nc(C)c2c1,–,-26.4%
O=C1S/C(=C/c2ccc(N3CCOCC3)o2)C(=O)N1Cc1ccc(F)cc1,7.04 µM (active),–
C=C(C)CNC(=S)N/N=C1\CCCCc2ccccc21,–,-14.6%

SMILES,Potency,max response
C=CCOC(=O)C1=C(C)Nc2nnnn2C1c1cccs1 (configuration not stated),–,-7.35%
N#CC(C(=S)Nc1ccccc1)c1nc2ccccc2[nH]1 (configuration not stated),–,-4.48%
Nc1c(C(=O)Nc2nc3ccccc3s2)sc2nc(-c3cccs3)ccc12,6.51 µM (active),–
S=C(Nc1ccccc1)N1CCn2c1nc1ccccc12,–,-19.9%
COc1cc(NC(=O)C2=C(N3CCOCC3)/C(=C\c3ccc(N(C)C)cc3)CCC2)cc(OC)c1OC,3.53 µM (active),–
COc1ccccc1-c1cc(C(=O)NN)[nH]n1,–,14.5%
Cc1ccsc1/C=N\NC(=O)c1n[nH]c2c1CCC2,7.04 µM (active),–
O=[N+]([O-])c1cc(-c2nc(-c3ccccc3)no2)ccc1NCc1ccco1,10.3 µM (active),–
CCCC(=O)NC1=C(Cl)C(=O)c2ccccc2C1=O,–,62.1%
CCCOc1cc(N(CC)CC)ccc1/C=C(/C#N)c1nc2ccc(C)cc2[nH]1,–,37.6%
COC(=O)c1sc2cc([N+](=O)[O-])cc(SCC(C)C)c2c1N,8.2 µM (active),–
CN(C)c1ccc(/C=C(\C#N)c2nc3ccccc3c(=O)[nH]2)cc1,0.411 µM (active),–
CC#Cc1cc2c(cc1O)CCC1C2CCC2(C)C(O)CCC12 (configuration not stated),4.44 µM (active),–
CCCOc1ccc(N)cc1N,–,-27.6%
CC(CC(=O)Nc1ccc2c(c1)c(=O)n(C)n2-c1ccccc1)c1ccccc1 (configuration not stated),3.96 µM (active),–
COc1ccc2cc(-c3nc(Cl)c4c5c(sc4n3)CC(C)CC5)c(=O)oc2c1 (configuration not stated),20.6 µM (active),–
Cc1c(C(=O)OC2CCCCC2)[nH]c2c1C(=O)CC(c1ccccc1Cl)C2 (configuration not stated),9.2 µM (active),–
CCC(C)[C@H](NC(=O)N1CC(=O)Nc2ccccc21)C(=O)Nc1ccccc1C (some centres not stated),9.94 µM (active),–
COC(=O)Nc1ccc(S(=O)(=O)N2CCCc3ccccc32)cc1,3.53 µM (active),–
O=C(NCc1cccc(F)c1)c1cccc2c1C(=O)c1ccc(N3CCCC3)cc1S2(=O)=O,17.7 µM (active),–
CCOC(=O)C1C(=O)C=C(/C=C/c2ccc(N(C)C)cc2)CC1c1ccccc1 (configuration not stated),4.61 µM (active),–
O=C(NCCC1=CCCCC1)C1CCC(CNc2nc(=S)[nH]c3ccccc23)CC1 (configuration not stated),–,-2.72%
COc1cc(C(=O)c2ccc3c(c2)OCO3)cc(OC)c1OC,5.59 µM (active),–
